According to PubChem BioAssay (NCI):
About 83,000 compounds went through this panel and 20% of them were active in at least one assay; those are over-represented in the sample as a whole.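 Note: values are percent growth. 100 is the growth of untreated cells, values between 100 and 0 indicate rising inhibition; between -100 and 0 indicates cell death.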 The source made the active and inactive calls. Rule for the calls: active = growth percent below 10; inactive = the rest.

Assays:
Test in all cases: NCI-60 one-dose screen, 48 h (100 = growth as untreated, 0 = no growth, -100 = all killed)
[1] = system: SK-MEL-2 melanoma; conditions: 10 µM
[2] = system: EKVX NSCLC; conditions: 10 µM unless noted
[3] = system: SN12C renal; conditions: 10 µM unless noted
[4] = system: UO-31 renal; conditions: 10 µM unless noted
[5] = system: TK-10 renal; conditions: 10 µM unless noted
[6] = system: ACHN renal; conditions: 10 µM unless noted
[7] = system: CAKI-1 renal; conditions: 10 µM unless noted
[8] = system: A498 renal; conditions: 10 µM unless noted
[9] = system: CCRF-CEM leukemia; conditions: 10 µM unless noted
[10] = system: MOLT-4 leukemia; conditions: 10 µM unless noted

Measured: growth

CCc1nc2cc(/C=C/C(=O)NO)ccc2c(=O)n1CCc1ccc(F)cc1
inactive: [1] 49.1% | [2] 38.5%
active: [3] 0.812% | [4] -15.5% | [5] -12.3% | [6] -26.5% | [7] 0.0916% | [8] -26.2% | [9] 2.06% | [10] -3.04%

COc1ccc(-n2c(=O)c3ccccc3n(Cc3ccc(C(=O)NO)cc3)c2=O)cc1
active: [8] -2.54% | [9] 3.15% | [10] -10.1%
inactive: [1] 14.2% | [2] 16.7% | [3] 33.6% | [4] 55% | [5] 19.6% | [6] 50.3% | [7] 64.9%

CCc1nc2cc(/C=C/C(=O)NO)c(F)cc2c(=O)n1CCc1ccccc1
inactive: [1] 35% | [2] 20.6%
active: [3] 3.45% | [4] -28.7% | [5] -5.84% | [6] 1.28% | [7] -1.21% | [8] -16.5% | [9] 2.77% | [10] -2.57%

COc1cnc2c(c1)C(=O)c1c-2n(CCCN2CCOCC2)c(=O)c2cc(Cl)ccc12
active: [6] 6.75% | [8] -2.15% | [9] 1.33% | [10] -17.8%
inactive: [1] 92.1% | [2] 54.2% | [3] 21.6% | [4] 13.8% | [5] 83.1% | [7] 18.3%

Fc1ccc(NCc2cn(-c3ccccc3)nc2-c2ccc(OCc3ccccc3)cc2)cc1Cl
inactive: [1] 91.9% | [2] 85.7% | [3] 91.6% | [4] 75% | [5] 93.7% | [6] 91% | [7] 82.9% | [8] 119% | [9] 92% | [10] 85.8%

CC(C)(C)CC(C)(C)Nc1c(-c2c(O)c3ccccc3oc2=O)nc2c(Cl)cc(C(F)(F)F)cn12
inactive: [1] 102% | [2] 97.3% | [3] 91.6% | [4] 70.7% | [5] 96.4% | [6] 97.3% | [7] 87.6% | [8] 62% | [9] 89.1% | [10] 82.6%

CCNCCNc1cc(-c2ccc(Cl)c(Cl)c2)c(C#N)c2nc3ccccc3n12
active: [1] -83.1% | [2] -80% | [3] -68.9% | [4] -84% | [5] -84.3% | [6] -90.5% | [7] -95.4% | [8] -76.6% | [9] -30.3% | [10] -43.4%

CCc1nc2cc(F)c(/C=C/C(=O)NO)cc2c(=O)n1CCc1ccccc1
active: [1] 9.96% | [4] -15% | [5] 1.94% | [6] 3.69% | [7] 0.745% | [8] -14.1% | [9] 3.07% | [10] 3.34%
inactive: [2] 25.7% | [3] 13.6%

O=C1CC(c2cccc(F)c2)c2c(n[nH]c2-c2ccc(Cl)cc2)N1 (stereo not given)
inactive: [1] 110% | [2] 85.1% | [3] 92.8% | [4] 79.3% | [5] 94.1% | [6] 90% | [7] 77.7% | [9] 101% | [10] 88%

N#Cc1c(-c2ccc(C(F)(F)F)cc2)c(F)c(NCCC2CCC(O)C2)n2c1nc1ccccc12 (stereo not given)
inactive: [1] 101% | [2] 43.8% | [3] 49.1% | [4] 52.6% | [5] 83.6% | [6] 61.2% | [7] 26.6% | [8] 35.4% | [9] 17.9% | [10] 45.9%

NC(=O)N1N=C(c2ccc(Cl)cc2)CC1c1cn(-c2ccccc2)nc1-c1ccc(Cl)cc1 (stereo not given)
inactive: [1] 74.3% | [2] 58.1% | [3] 61.9% | [4] 21.5% | [5] 43.2% | [6] 26.1% | [7] 67.7% | [8] 71.1% | [9] 85.2% | [10] 62.9%

Cc1nn(-c2nc3ccccc3[nH]2)c2c1C(c1ccc(OCc3ccc(F)cc3)cc1)CC(=O)N2 (stereo not given)
active: [10] 7.48%
inactive: [1] 30.7% | [2] 81.7% | [3] 55.4% | [4] 36.9% | [5] 56.1% | [6] 48.2% | [7] 66.2% | [9] 52.8%

CC1(C=O)NC(=O)NC1=O (stereo not given)
inactive: [1] 106% | [2] 99.6% | [3] 97.8% | [4] 96% | [5] 100% | [6] 104% | [7] 98.6% | [9] 95.7% | [10] 89.9%

Nc1c(C(=O)c2ccccc2)sc2nc(-c3cccs3)ccc12
inactive: [1] 44.2% | [2] 60.8% | [3] 44.9% | [4] 48.7% | [5] 56.7% | [6] 54.3% | [7] 38.5% | [9] 19.1% | [10] 28.1%

Cc1cc(O)c2c(c1)C1OC(=O)CCCCCN1C1=C2C(=O)c2cccc(OC3CC(O)C(O)C(C)O3)c2C1=O (stereo not given)
inactive: [1] 46.4% | [2] 97% | [3] 66.3% | [4] 99.9% | [5] 142% | [6] 69.1% | [7] 96.9% | [9] 57.8% | [10] 63.3%

CCCCCCCC(=O)SCC/C=C/[C@@H]1CC(=O)NCc2cc(ccn2)C2=N[C@@](C)(CS2)C(=O)N[C@@H](C(C)C)C(=O)O1
inactive: [2] 19.9% | [3] 21.9% | [9] 39% | [10] 12.8%
active: [1] -2.2% | [4] -10.5% | [5] -15.6% | [6] -17.2% | [7] -54.4%

Cc1ccccc1Nc1nc2nonc2nc1Nc1cccc(C)c1C
inactive: [1] 24.9% | [2] 27.2% | [3] 44.3% | [4] 51.4% | [5] 56.4% | [6] 52.6% | [7] 48.9% | [9] 50.6% | [10] 53.5%

COC(=O)[C@]12CC[C@@H](C)[C@H](C)[C@@H]1C1=CC[C@@H]3[C@@]4(C)C[C@@H](OC(=O)/C=C/c5ccccc5)[C@H](O)[C@@](C)(CO)[C@@H]4[C@H](O)C[C@@]3(C)[C@]1(C)CC2
active: [3] -83.2% | [6] 3.47% | [10] 0.848%
inactive: [1] 47.8% | [2] 33.8% | [4] 19.6% | [5] 18.1% | [7] 15.6% | [9] 18.8%

CC1(/C=N/NC(N)=S)NC(=O)NC1=O (stereo not given)
inactive: [1] 105% | [2] 99.1% | [3] 95.5% | [4] 96.5% | [5] 96.5% | [6] 108% | [7] 96.7% | [9] 100% | [10] 82%

CC(C)n1c(NCCc2ccc(O)c(O)c2)nc2c1c(=O)n(C)c(=O)n2C
inactive: [1] 107% | [2] 101% | [3] 98.4% | [4] 87.3% | [5] 84.6% | [6] 99.3% | [7] 88.1% | [9] 99.6% | [10] 105%

COc1ccc2c(CCC(c3ccccc3)c3ccccc3)c3[n+](cc2c1OC)CCc1cc2c(cc1-3)OCO2
inactive: [2] 24.7% | [4] 45.6% | [6] 23.4% | [7] 60.2%
active: [1] -15% | [3] 0.0445% | [5] 8.09% | [10] -10.1%

COc1ccc(OC)c(NC2=C(SCCc3ccccc3)C(=O)c3ccccc3C2=O)c1
inactive: [1] 73.2% | [2] 77.3% | [3] 91.2% | [4] 61.6% | [5] 110% | [6] 77.2% | [7] 63.7% | [9] 122% | [10] 80.4%

COc1ccc2c(CCc3ccc(Cl)cc3)c3[n+](cc2c1OC)CCc1cc2c(cc1-3)OCO2
inactive: [1] 36.7% | [2] 69.9% | [3] 21.9% | [4] 91.4% | [5] 67.9% | [6] 94.6% | [7] 99.2% | [9] 64.7% | [10] 72.6%

COc1ccc2c(CCCC(c3ccccc3)c3ccccc3)c3[n+](cc2c1OC)CCc1cc2c(cc1-3)OCO2
active: [1] -52.4% | [3] -65.6% | [4] 5.46% | [5] -30.7% | [9] 5.53% | [10] -20.5%
inactive: [2] 14.9% | [6] 11.6% | [7] 57.7%

C=C1C(=O)O[C@H]2[C@H]1CC/C(Cn1cc(-c3cc(C)c(C)cc3C)nn1)=C\CC[C@@]1(C)O[C@@H]21
active: [1] -12.9% | [2] -79.9% | [3] -34.6% | [4] -98.3% | [5] -98.9% | [6] -86.7% | [7] -93.7% | [9] -13.8% | [10] -19.2%

Cc1cccc(NC(=O)[C@@H]2c3ccccc3C(=O)N(c3ccc(Cl)cc3)[C@H]2c2ccc(Cl)cc2)n1
inactive: [1] 56.6% | [2] 37.2% | [3] 66.5% | [4] 37.6% | [5] 69.6% | [6] 52% | [7] 55.6% | [9] 73.2% | [10] 35.9%

COc1ccc(-c2nocc2-c2cc(OC)c(OC)c(OC)c2)cc1
inactive: [1] 41.5% | [2] 54.2% | [3] 50% | [4] 36.3% | [5] 67.3% | [6] 39.6% | [7] 31.2% | [10] 20.4%

Cc1nn(-c2nc3ccccc3[nH]2)c2c1C(c1ccc(O)cc1)CC(=O)N2 (stereo not given)
active: [10] -14.4%
inactive: [1] 51% | [2] 109% | [3] 101% | [4] 69.3% | [5] 86.9% | [6] 97% | [7] 89.9% | [9] 17.7%
